# Reference: PubChem BioAssay
# Several values for one entry are separate records, joined by “and”; a condition that tells them apart may be missing. Equal entries are not always repeated. Records with an inconclusive call do not appear. Activity calls are given as the source filed them. Unless noted, no stated cut-off is given here; in the data, active means inhibition above about 80%; inactive means the rest.
# Assays:
# [1] = growth inhibition of DIPG glioma cells, dose response, cell-based, SU-DIPG-XIII, MIPE5.0, CellTiter-Glo, qHTS (AID 1347064; cut-off not given, nearly all actives have AC50 up to about 23 µM); conditions: SU-DIPG-XIII viability, CellTiter-Glo ATP luminescence
# [2] = viability loss in pontine glioma line – cell-based, SU-DIPG-XXV, MIPE5.0, CellTiter-Glo, qHTS, dose response (AID 1347065; cut-off not given, nearly all actives have AC50 up to about 26 µM;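 further: cells exposed to compound for 48 hours before ATP readout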); conditions: CellTiter-Glo ATP luminescence
# [3] = JHH-DIPG-1 glioma cell viability, MIPE5.0 library, CellTiter-Glo luminescence, qHTS (AID 1347067; cut-off not given, nearly all actives have AC50 up to about 26 µM;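 further: cells exposed to compound for 48 hours before readout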); conditions: JHH-DIPG-1 glioma viability, CellTiter-Glo ATP luminescence
# [4] = SU-DIPG-XXV glioma cell viability, MIPE5.0 library, qHTS (AID 1347068; cut-off not given, nearly all actives have IC50 up to about 30 µM)
# [5] = sensitizers of A549 cells to miR-34 induction, primary screen, imaging, A549 dox-inducible miR-34, nuclei and caspase counts (AID 1347080;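 active means compounds whose cell count with miR-34 switched on is under 0.7 times the count with it off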); conditions: A549 miR-34 inducible, Hoechst nuclei count, 48 h
# [6] = survival rescue of mitochondrial mutant cells in low glucose, primary screen, MELAS cybrids, Rieske KO mouse fibroblasts, CellTiter-Glo (AID 1508586;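 active means mean z-score across replicates of 1.96 or higher in either the MELAS or the Rieske mutant cell line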;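 further: z relative to plate mean and SD of compound and empty wells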)
# [7] = LFS_MB_P medulloblastoma growth inhibition, cell-based, chromothripsis tumors, cisplatin or BGB combos (AID 1671449); conditions: LFS_MB_P medulloblastoma cells;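 further: cells exposed for 96 hours; 0% = vehicle DMSO and 100% = killing by high DMSO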
# [8] = HDN33 neuroblastoma growth inhibition, cell-based, chromothripsis tumors, cisplatin or BGB combos (AID 1671450); conditions: HDN33 neuroblastoma cells, stronger effect = higher value;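 further: cells exposed to compound for four days; 0% = vehicle DMSO and 100% = cell killing by high DMSO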
# [9] = ICB984 medulloblastoma cell growth inhibition, synergistic combos for chromothripsis tumors, cisplatin or BGB combos (AID 1671451; call rule not given here;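 further: cells exposed for 96 hours before readout; 0% = vehicle DMSO and 100% = killing by high DMSO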); conditions: ICB984 medulloblastoma cells, drug combinations, stronger effect = higher value
# [10] = LFS_MB_1R medulloblastoma cell growth inhibition, synergistic combos for chromothripsis tumors, cisplatin or BGB combos (AID 1671452); conditions: LFS_MB_1R medulloblastoma cells, stronger effect = higher value;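 further: cells exposed for 96 hours before readout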
# [11] = HTB85 osteosarcoma cell growth inhibition, synergistic combos for chromothripsis tumors, BGB or cisplatin IC20 combos (AID 1671453); conditions: HTB85 osteosarcoma cells, drug combinations, stronger effect = higher value;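 further: cells exposed for 96 hours before readout; 0% = vehicle DMSO and 100% = high DMSO killing control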
# [12] = measured here: combination with BGB IC40, at 0.05 µM
smiles,measurement,setting,value
COC1CCN(C(=O)c2cc(Cc3n[nH]c(=O)c4ccccc34)ccc2F)CC1,outcome,[1],inactive
same,outcome,[2],inactive
same,outcome,[3],inactive
same,outcome,[4],inactive
same,fold change,"[5]; stronger effect = lower value, cell number ratio, induced over uninduced",0.934 (inactive)
same,fold change,[5]; measured here: relative caspase fold change +Dox/-Dox,0.846
same,cell count,"[5]; measured here: total cells with miR-34 induction, stronger effect = lower value",6330
same,cell count,[5]; measured here: total cells without miR-34 induction,6780
same,z-score,"[6]; MELAS cybrid survival, CellTiter-Glo 48 h, stronger effect = higher value",-0.18 (inactive)
same,z-score,"[6]; Rieske KO mouse fibroblast survival, CellTiter-Glo 72 h",-0.126
same,inhibition,"[7]; at 0.5 µM, stronger effect = higher value",-12.1% (inactive) and -16.1% (inactive)
same,inhibition,"[7]; measured here: combination with BGB IC20, at 0.005 µM",-30.7% and -15.3%
same,inhibition,"[7]; measured here: combination with BGB IC40, at 0.005 µM",-38.1% and -33.1%
same,inhibition,[7]; [12],-30.5% and -42.3%
same,inhibition,"[7]; measured here: combination with cisplatin, at 0.5 µM, stronger effect = higher value",-37.8% and -19.2%
same,inhibition,"[7]; measured here: combination with cisplatin, at 5 µM, stronger effect = higher value",-40.5% and -57.1%
same,inhibition,"[8]; BGB combo, at 5 µM",-13.6% and 13.4%
same,inhibition,[8]; at 0.5 µM,-10.1% (inactive) and -7.74% (inactive)
same,inhibition,"[8]; cisplatin combo, at 5 µM",23.9% and 26%
same,inhibition,"[8]; measured here: with BGB IC20 combination, at 0.5 µM",-20.4% and -10.8%
same,inhibition,"[8]; measured here: with cisplatin IC20 combination, at 0.5 µM",5.53% and -9.06%
same,inhibition,"[8]; single agent, at 5 µM",14.4% and 38.9%
same,inhibition,"[9]; BGB IC20 combo, at 0.005 µM",-4.23% and -19.5%
same,inhibition,"[9]; BGB IC40 combo, at 0.005 µM",-0.687% and -29.1%
same,inhibition,"[9]; BGB IC40 combo, at 0.05 µM",-13.2% and -21.3%
same,inhibition,[9]; at 0.5 µM,-24.6% (inactive) and -24.2% (inactive)
same,inhibition,"[9]; cisplatin combo, at 0.05 µM",-19% and -25.6%
same,inhibition,"[9]; cisplatin combo, at 0.5 µM",-40.6% and -12.4%
same,inhibition,"[9]; cisplatin combo, at 5 µM",-8.06% and -25.7%
same,inhibition,"[9]; measured here: 5 uM single agent, at 5 µM",0.595% and -12.2%
same,inhibition,[10]; at 0.5 µM,-26.2% (inactive) and -13.9% (inactive)
same,inhibition,[10]; [12],-15.2% and -8.03%
same,inhibition,"[10]; measured here: combination with cisplatin, at 0.5 µM",-30.2% and -13%
same,inhibition,"[10]; measured here: combination with cisplatin, at 5 µM",-19.4% and -3.56%
same,inhibition,[11]; at 0.5 µM,-11.4% (inactive) and 6.36% (inactive)
same,inhibition,"[11]; measured here: with BGB IC20, at 0.5 µM",-12.2% and -3.86%
same,inhibition,"[11]; measured here: with BGB IC20, at 5 µM",12.4% and 5.4%
same,inhibition,"[11]; measured here: with cisplatin IC20, at 0.5 µM",-10.7% and 2.43%
same,inhibition,"[11]; measured here: with cisplatin IC20, at 5 µM",15.8% and -12.3%
